Results from PubChem BioAssay (NCATS).
Where “and” joins values, the source holds several entries; their conditions need not be identical. Identical values can stand only once. Results filed as inconclusive are left out. Calls of active or inactive are those of the source. Unless noted, calls come from the whole dose curve; as a rule, active = well fitted curve in the direction sought with a large enough effect; inconclusive = small, poorly fitted or top-dose-only effect, or another doubt; inactive = no such curve, though single readings can be large; an effect the other way counts as inactive or inconclusive.

What was measured:
[1] = molecular target: Voltage-gated inwardly rectifying potassium channel KCNH2 (Homo sapiens) (UniProt Q12809); experiment: qHTS Assay for Small Molecule Inhibitors of the Human hERG Channel Activity (AID 588834);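 note: lower thallium flux fluorescence means stronger hERG block; nearly all actives have a fitted effect of over 50% in size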; note: potency is the fitted concentration of half-maximal effect
How it was run: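 U2OS cells BacMam-transduced with hERG, 2000 cells/well, compound ~10 min at 37 °C before stimulation buffer. FluxOR thallium flux fluorescence read kinetically on FDSS; decrease indicates block; AC50 from Hill fits.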

[2] = molecular target: Luciferin 4-monooxygenase (Photinus pyralis) (UniProt P08659); experiment: Biochemical firefly luciferase enzyme assay for NPC (AID 624030);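 note: purified P. pyralis luciferase at 10 nM with luciferin and ATP substrate; series mostly up to about 59 µM; 0% = DMSO and -100% = full luciferase inhibition by PTC124 control; nearly all actives have a fitted effect of over 70% in size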
How it was run: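 Counter-screen for direct inhibition of the luciferase enzyme by approved-drug library compounds, run at 10 nM enzyme in 50 mM Tris acetate (final). Luminescence was read within 5 min of enzyme-buffer addition and normalized to PTC124 versus DMSO (0%).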

[3] = S16 Schwann cell viability assay (CellTiter-Glo assay) (AID 624031);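 note: native untransfected S16 rat Schwann cells; cellular ATP luminescence as a viability measure; series mostly up to about 58 µM; plate controls were DMSO-treated cells for no effect and cell-free wells for full effect; nearly all actives have a fitted effect of over 70% in size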
How it was run: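 Parental S16 cells, 24 h compound, 37 °C. ATP-luminescence viability; DMSO = 0% activity, empty wells as reference; curves classified by fit quality and efficacy.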

[4] = S16 Schwann cell PMP22 intronic element beta-lactamase assay (AID 624044; calls by dose curve; note: nearly all actives have a fitted effect of over 15% in size; note: potency is the fitted concentration of half-maximal effect)
How it was run: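 Rat S16 Schwann cells with beta-Lac driven by a PMP22 intronic element, compound-treated 24 h at 37 °C. LiveBLAzer FRET B/G read: 460 nm normalized to potassium clavulanate vs DMSO; 535 nm FRET as viability; concentration-effect curves classified.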

[5] = qHTS assay for small molecule activators of the p53 signaling pathway (AID 651743; active = well fitted activation curve with a large enough effect in the signal ratio, not every such curve was filed as active; the % refers to the signal ratio; note: series mostly up to about 92 µM; % of control where 0% means no effect); conditions: HCT-116 p53RE-bla, beta-lactamase FRET ratio, 16 h; activation: stronger effect = higher value
How it was run: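 Cell-based beta-lactamase reporter (p53 response elements, HCT-116 background). After a 5-hour preincubation, cells received compound for 16 hours at 37 C; substrate development ran 2 hours at room temperature.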

[6] = qHTS assay for small molecule activators of the nuclear factor-kappa B (NF-kB) signaling pathway (AID 651749; active = well fitted activation curve with a large enough effect in the signal ratio; the % refers to the signal ratio; note: series mostly up to about 77 µM; % of control where 0% means no effect); conditions: NF-kB-bla ME-180 cells, beta-lactamase FRET ratio, 16 h; stronger effect = higher value
How it was run: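 Screening used 2,000 ME-180 reporter cells per well exposed to pinned compound (23 nL) or DMSO; after 16 hr at 37C, beta-lactamase expression under NF-kB control was assessed through FRET.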

[7] = qHTS assay for environmental chemicals that activate the Aryl hydrocarbon Receptor (AhR) signaling pathway (AID 651777); conditions: 1A2-DRE human hepatoma cells, luciferase, 24 h; activation: stronger effect = higher value; note: % of control where 0% means no effect; nearly all actives have a fitted effect of over 15% in size
How it was run: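 Reporter gene assay: hepatoma cells with DRE/CYP1A2-luciferase, 24 hr compound incubation at 37 C, 5% CO2, luminescence after One-Glo (30 min, RT).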

[8] = molecular target: Peroxisome proliferator-activated receptor alpha (Homo sapiens) (UniProt Q07869); experiment: qHTS assay for small molecule agonists of the peroxisome proliferator-activated receptor alpha (PPARalpha) signaling pathway (AID 651778); conditions: PathHunter PPARalpha complementation, chemiluminescence, 6 h; stronger effect = higher value; note: % of control where 0% means no effect
How it was run: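 Cells plated at 2,000/well and held overnight at 37 C, 5% CO2, then compound added by pin tool for 6 hr; after PathHunter detection reagent and 60 min at room temperature, chemiluminescence from enzyme complementation was read.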

[9] = S16 Schwann cell PMP22 intronic element firefly luciferase assay (AID 624032); note: nearly all actives have a fitted effect of over 30% in size; note: potency is the fitted concentration of half-maximal effect
How it was run: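 Rat S16 Schwann cells stably carrying a PMP22 intronic element-driven Fluc reporter were seeded overnight, then exposed to compounds for 24 h at 37 °C. Luminescence was normalized to PTC124 (positive control) and DMSO (0% activity).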

[10] = qHTS assay for small molecule agonists of the antioxidant response element (ARE) signaling pathway (AID 651741; active = well fitted activation curve with a large enough effect in the signal ratio; the % refers to the signal ratio; note: potency is the fitted concentration of half-maximal effect)
How it was run: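 Compounds in DMSO are pinned onto HepG2 ARE-bla cells (2,000/well) that were preincubated 5 h; plates stay 16 h at 37 C, then beta-lactamase activity is detected with LiveBLAzer B/G substrate by fluorescence.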

[11] = molecular target: Tumor necrosis factor (Homo sapiens) (UniProt P01375); experiment: qHTS assay to identify small molecules that stimulate Tumor Necrosis Factor-alpha (TNF-alpha) secretion (AID 651757; active = well fitted curve in the direction sought with a large enough effect in the signal ratio; the % refers to the signal ratio; note: 0% is about no effect)
How it was run: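 Read-out is HTRF, a TR-FRET sandwich of cryptate- and XL665-labeled anti-TNF-alpha antibodies detecting cytokine secreted by THP-1 cells. Cells had been incubated with test compounds at 37 C for 17 hrs beforehand.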

[12] = qHTS assay to identify small molecules that stimulate interleukin-8 (IL-8) secretion (AID 651758; active = well fitted activation curve with a large enough effect in the signal ratio; the % refers to the signal ratio; note: 0% is about no effect)
How it was run: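 THP-1, 2000 cells/well; cpd 16 h, 37 C; add cryptate + XL665 anti-IL-8 Abs; RT 1-3 h; TR-FRET read.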

[13] = molecular target: Glutaminase kidney isoform, mitochondrial (Homo sapiens) (UniProt O94925); experiment: qHTS for Inhibitors of Glutaminase (GLS): LOPAC Validation (AID 624146);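 note: glutamate product detected by oxidase and peroxidase coupled Amplex red fluorescence gain; series mostly up to about 46 µM; % is set by controls: 0 for no effect and ±100 for the full control effect; nearly all actives have a fitted effect of over 60% in size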
How it was run: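 Read-out is an Amplex red fluorescence increase coupled through glutamate oxidase and HRP, measured before and after 30 min room-temperature incubation. hKGA is in 45 mM KH2PO4 (pH 8.2) with 0.02% Tween-20; glutamine added as 1mM solution.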

[14] = qHTS of Trypanosoma Brucei Inhibitors: LOPAC Validation (AID 624147); note: 0% is about no effect
How it was run: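 Readout: single end-point luminescence (Kinase-Glo Plus, 10 min). Reaction conditions were TbPYK/substrate plus 130 uM ADP, 45 min at RT, pH 7.2 TEA buffer. No-enzyme wells served as controls, and data were normalized before concentration-response fitting.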

[15] = molecular target: Glucagon-like peptide 1 receptor (Homo sapiens) (UniProt P43220); experiment: qHTS of GLP-1 Receptor Agonists: LOPAC Validation (AID 624148);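 note: 0% is about no effect; higher luminescence signal means agonism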
How it was run: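 HEK293 cells stably co-expressing a cAMP-responsive luciferase reporter and a hypersensitive GLP-1R were plated 12 h at 37 °C and exposed to compounds for 4-6 hr at 37 °C, 5% CO2. Luminescence was read 12 min after adding detection reagent.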

[16] = qHTS of Nrf2 Activators: LOPAC Validation (AID 624149); note: 0% is about no effect
How it was run: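 Luminescence read-out of ARE-luciferase activation: AREc32_Fluc cells treated with compounds for 24 hr at 37 deg C, then lysed with Steady-Glo for 30 min at room temperature before reading.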

[17] = HTS Assay for Allosteric Antagonists of the Human D2 Dopamine Receptor: Hit Validation in HTRF (AID 624455);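 note: stable D1 dopamine receptor cell line scored for blocking the D1 response; % is set by controls: 0 for no effect and ±100 for the full control effect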
How it was run: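 First, antagonism was screened by calcium flux in a force-coupled, inducible Hek293 Trex D2 line challenged with EC80 dopamine. Hits then went into an HTRF assay in cells stably expressing D1, testing inhibition of the D1 response.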

Peroxisome proliferator-activated receptor alpha (Homo sapiens), sequence (Q07869 whole entry, looked up): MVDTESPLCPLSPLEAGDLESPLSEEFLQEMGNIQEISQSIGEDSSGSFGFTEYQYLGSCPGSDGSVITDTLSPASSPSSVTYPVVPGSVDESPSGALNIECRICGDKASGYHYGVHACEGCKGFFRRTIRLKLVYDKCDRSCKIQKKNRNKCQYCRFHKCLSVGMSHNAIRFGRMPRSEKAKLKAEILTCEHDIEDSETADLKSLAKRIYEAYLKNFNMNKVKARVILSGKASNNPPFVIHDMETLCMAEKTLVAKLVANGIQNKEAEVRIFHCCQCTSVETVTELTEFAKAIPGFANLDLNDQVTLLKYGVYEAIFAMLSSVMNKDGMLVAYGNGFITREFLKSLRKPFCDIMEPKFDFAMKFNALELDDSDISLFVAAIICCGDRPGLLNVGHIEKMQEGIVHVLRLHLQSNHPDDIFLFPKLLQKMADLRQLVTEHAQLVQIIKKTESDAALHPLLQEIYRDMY
Luciferin 4-monooxygenase (Photinus pyralis), sequence (P08659 whole entry, looked up): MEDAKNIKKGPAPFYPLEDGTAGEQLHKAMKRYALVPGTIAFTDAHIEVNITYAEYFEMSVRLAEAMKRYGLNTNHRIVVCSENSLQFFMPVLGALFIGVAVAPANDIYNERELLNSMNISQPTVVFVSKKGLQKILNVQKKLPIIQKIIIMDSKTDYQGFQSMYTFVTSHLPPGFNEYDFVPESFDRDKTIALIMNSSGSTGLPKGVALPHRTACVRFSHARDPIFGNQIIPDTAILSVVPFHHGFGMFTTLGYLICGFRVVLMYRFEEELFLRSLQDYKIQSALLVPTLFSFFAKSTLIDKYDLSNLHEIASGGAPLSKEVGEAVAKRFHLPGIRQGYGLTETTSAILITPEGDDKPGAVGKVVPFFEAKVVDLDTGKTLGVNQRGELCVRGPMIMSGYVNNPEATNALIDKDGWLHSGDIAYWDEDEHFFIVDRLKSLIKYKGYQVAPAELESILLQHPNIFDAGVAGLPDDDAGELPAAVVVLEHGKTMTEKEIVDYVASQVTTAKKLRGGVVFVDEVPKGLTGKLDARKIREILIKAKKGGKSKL
Voltage-gated inwardly rectifying potassium channel KCNH2 (Homo sapiens), sequence (Q12809 whole entry, looked up): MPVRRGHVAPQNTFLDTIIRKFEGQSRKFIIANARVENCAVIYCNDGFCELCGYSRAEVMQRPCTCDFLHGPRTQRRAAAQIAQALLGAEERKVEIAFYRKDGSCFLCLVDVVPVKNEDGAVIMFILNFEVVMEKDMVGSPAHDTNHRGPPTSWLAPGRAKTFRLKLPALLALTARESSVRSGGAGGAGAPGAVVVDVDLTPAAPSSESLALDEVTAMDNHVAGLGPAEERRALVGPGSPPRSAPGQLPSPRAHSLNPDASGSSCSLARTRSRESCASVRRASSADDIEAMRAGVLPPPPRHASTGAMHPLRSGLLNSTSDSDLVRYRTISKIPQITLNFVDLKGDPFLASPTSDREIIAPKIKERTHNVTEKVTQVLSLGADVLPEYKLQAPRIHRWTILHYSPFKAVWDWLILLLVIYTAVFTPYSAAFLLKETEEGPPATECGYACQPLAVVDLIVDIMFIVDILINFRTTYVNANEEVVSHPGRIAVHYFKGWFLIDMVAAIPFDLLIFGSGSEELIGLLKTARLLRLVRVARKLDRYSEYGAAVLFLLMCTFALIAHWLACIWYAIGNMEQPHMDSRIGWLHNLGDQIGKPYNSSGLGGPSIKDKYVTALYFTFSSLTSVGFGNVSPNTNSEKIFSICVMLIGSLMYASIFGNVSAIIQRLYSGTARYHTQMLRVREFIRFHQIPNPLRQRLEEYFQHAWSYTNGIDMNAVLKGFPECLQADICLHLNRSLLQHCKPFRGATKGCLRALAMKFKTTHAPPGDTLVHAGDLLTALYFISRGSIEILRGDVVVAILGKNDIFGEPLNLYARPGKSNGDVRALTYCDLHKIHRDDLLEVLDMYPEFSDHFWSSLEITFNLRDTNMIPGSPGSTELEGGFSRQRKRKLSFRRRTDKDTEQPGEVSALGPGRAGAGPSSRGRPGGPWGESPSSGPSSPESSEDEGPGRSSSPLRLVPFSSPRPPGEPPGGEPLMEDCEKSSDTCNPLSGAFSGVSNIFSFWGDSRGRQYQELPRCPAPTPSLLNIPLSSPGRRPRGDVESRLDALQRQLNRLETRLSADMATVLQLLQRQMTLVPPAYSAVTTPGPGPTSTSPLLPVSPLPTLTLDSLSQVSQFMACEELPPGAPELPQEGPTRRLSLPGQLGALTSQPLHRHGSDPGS
Tumor necrosis factor (Homo sapiens), sequence (P01375 whole entry, looked up): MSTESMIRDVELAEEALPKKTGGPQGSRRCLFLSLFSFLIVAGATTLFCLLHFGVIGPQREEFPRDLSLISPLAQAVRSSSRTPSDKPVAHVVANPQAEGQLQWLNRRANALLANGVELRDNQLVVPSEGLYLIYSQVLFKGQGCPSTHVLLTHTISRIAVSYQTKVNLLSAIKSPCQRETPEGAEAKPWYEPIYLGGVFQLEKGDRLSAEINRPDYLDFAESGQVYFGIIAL
Glucagon-like peptide 1 receptor (Homo sapiens), sequence (P43220 whole entry, looked up): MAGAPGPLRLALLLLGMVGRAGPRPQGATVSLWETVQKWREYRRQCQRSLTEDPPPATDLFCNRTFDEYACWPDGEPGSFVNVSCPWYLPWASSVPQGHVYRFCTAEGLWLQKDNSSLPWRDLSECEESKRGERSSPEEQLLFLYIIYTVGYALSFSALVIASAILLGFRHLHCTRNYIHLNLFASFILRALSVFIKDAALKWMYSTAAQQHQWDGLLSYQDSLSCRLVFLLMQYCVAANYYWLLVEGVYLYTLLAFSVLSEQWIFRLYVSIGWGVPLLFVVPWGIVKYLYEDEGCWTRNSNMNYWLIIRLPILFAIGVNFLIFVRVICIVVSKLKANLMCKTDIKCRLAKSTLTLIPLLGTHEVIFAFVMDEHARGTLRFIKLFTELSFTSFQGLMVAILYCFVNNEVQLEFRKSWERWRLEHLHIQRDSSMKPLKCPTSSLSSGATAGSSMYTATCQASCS
Glutaminase kidney isoform, mitochondrial (Homo sapiens), sequence (O94925 whole entry, looked up, canonical isoform): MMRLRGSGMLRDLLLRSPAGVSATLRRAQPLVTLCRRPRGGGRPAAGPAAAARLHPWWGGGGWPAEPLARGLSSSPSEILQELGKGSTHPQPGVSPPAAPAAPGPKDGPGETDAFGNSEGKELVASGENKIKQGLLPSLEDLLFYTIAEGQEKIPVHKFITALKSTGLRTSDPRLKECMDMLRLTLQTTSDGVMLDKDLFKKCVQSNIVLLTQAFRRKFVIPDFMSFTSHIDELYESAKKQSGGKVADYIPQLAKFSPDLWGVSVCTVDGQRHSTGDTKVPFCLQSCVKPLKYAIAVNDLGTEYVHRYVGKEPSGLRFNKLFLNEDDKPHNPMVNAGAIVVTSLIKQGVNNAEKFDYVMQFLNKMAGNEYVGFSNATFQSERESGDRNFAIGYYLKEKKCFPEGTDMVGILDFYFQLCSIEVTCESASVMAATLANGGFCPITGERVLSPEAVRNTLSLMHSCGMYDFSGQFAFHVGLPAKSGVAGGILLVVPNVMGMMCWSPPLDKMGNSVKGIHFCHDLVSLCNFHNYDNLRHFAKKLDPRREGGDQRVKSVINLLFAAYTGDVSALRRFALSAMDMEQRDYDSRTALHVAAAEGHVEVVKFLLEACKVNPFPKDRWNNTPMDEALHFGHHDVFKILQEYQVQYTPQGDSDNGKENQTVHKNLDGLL

C#C[C@]1(O)CC[C@H]2[C@@H]3CCC4=Cc5oncc5C[C@]4(C)[C@H]3CC[C@@]21C
inactive: Potency [1] | Potency [2] | Potency [3] | Potency [4] | activation [5] -3.96% | activation [6] 0.141% | activation [7] 0.604% | max response [8] -4.33%

CCOC(=O)Nc1ccc2c(c1)N(C(=O)CCN1CCOCC1)c1ccccc1S2
inactive: Potency [1] | Potency [2] | Potency [3] | Potency [4]

COc1ccc(-c2cc(C(F)F)nn2-c2ccc(S(N)(=O)=O)cc2)cc1F
inactive: Potency [1] | Potency [2] | Potency [3] | Potency [9] | Potency [4]

C#C[C@]1(O)CC[C@H]2[C@@H]3CCC4=CC(=O)CC[C@@H]4[C@H]3CC[C@@]21CC
active: Potency [9] 20.3 µM
inactive: Potency [1] | Potency [2] | Potency [3] | Potency [4]

O=C1C(CCS(=O)c2ccccc2)C(=O)N(c2ccccc2)N1c1ccccc1 (stereo unspecified)
inactive: Potency [1] | Potency [2] | Potency [3] | Potency [4]

CC[C@H](c1ccc(O)cc1)[C@@H](CC)c1ccc(O)cc1
inactive: Potency [1] | Potency [2] | Potency [3] | Potency [4]

CCOc1ccccc1OCCN[C@H](C)Cc1ccc(OC)c(S(N)(=O)=O)c1
active: Potency [1] 14.1 µM
inactive: Potency [2] | Potency [3] | Potency [9] | Potency [4]

Cc1ccccc1OCC(O)CO (stereo unspecified)
inactive: Potency [1] | Potency [2] | Potency [3] | Potency [9] | Potency [4]

CC(=O)OC[C@H]1O[C@@H](n2ncc(=O)[nH]c2=O)[C@H](OC(C)=O)[C@@H]1OC(C)=O
active: Potency [4] 9.99 µM
inactive: Potency [1] | Potency [2] | Potency [3] | Potency [9]

O=C(c1ccc(F)cc1)C1CCN(CCn2c(=S)[nH]c3ccccc3c2=O)CC1
active: Potency [1] 0.251 µM
inactive: Potency [2] | Potency [3] | Potency [4]

C/C=C/c1ccc(O)c(OC)c1
active: Potency [10] 30.6 µM and 42.2 µM
inactive: Potency [1] | Potency [2] | Potency [3] | Potency [9] | activation [5] -3.74% and -0.0356% | outcome [11] | outcome [12] | activation [7] 3.77% and 1.82% | max response [8] -4.52% and -2.32%

CCOc1cc(OCC)c(C(=O)CCC(=O)O)cc1OCC
inactive: Potency [1] | Potency [3]

O=[N+]([O-])c1cccc(S(=O)(=O)NCCNS(=O)(=O)c2cccc([N+](=O)[O-])c2)c1
inactive: Potency [1] | Potency [2] | Potency [9] | Potency [4]

O=C(O)Cc1csc(-c2ccc(Cl)cc2)n1
inactive: Potency [2] | Potency [3]

CN=C(N)NCCC[C@H](N)C(=O)O
inactive: Potency [1] | Potency [2] | outcome [13] | outcome [14] | outcome [15] | outcome [16] | outcome [17]

Cn1c(=O)c2[nH]c(Br)nc2n(C)c1=O
inactive: Potency [2] | Potency [3]
